Sampled rows, rich in hits. Any-hit rate of the full collection: about 2.3%.
aSyn yeast inh: qHTS of alpha-syn Inhibitors; Potency, µM (series often up to 46.1 µM), most hits filed as activators; 370,000 tested, 0.14% active; Yeast expressing alpha-synuclein, growth rescue, BacTiter-Glo, 24 h; further: nearly all actives have a fitted effect of over 65% in size
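Readout is rescue of growth in alpha-synuclein-expressing yeast, so inhibitors of toxicity appear as activators. Growth after 24 hr at 30 deg C in galactose medium is quantified by luminescence.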
Abeta rescue: qHTS for compounds that reverse cellular toxicity of Amyloid beta (A-beta) peptide in yeast: Primary Screen | AID 1347071, 2019 | 410,000 tested, 0.063% active | Potency, µM (series often up to 46.1 µM), usual class: activators | yeast expressing A-beta42, growth rescue, OD600, 48 h; response scale: 0% DMSO, 100% iron-clioquinol control; further: nearly all actives have a fitted effect of over 55% in size
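Yeast A-beta toxicity model in growth medium with pinned compounds, 48 h at 30 C; growth read as absorbance at 600 nm. Normalized to FeCl3/clioquinol equimolar mix (positive) and DMSO (negative).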
FUS suppressor: qHTS for Suppressors of FUS Proteinopathy: Primary screen using FUS-linked yeast assay. Potency, µM (titrated, usually from 76.6 µM), hits mostly activators. S. cerevisiae FUS-expressing, growth rescue, OD600, 24 h. 390,000 tested, 0.24% active; further: nearly all actives have a fitted effect of over 55% in size
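Cultures pregrown in 2.5% raffinose medium are shifted to minimal medium containing 2% galactose to express toxic FUS. Compounds are tested at several concentrations. After 24hr at 30C, growth is quantified at 600 nm absorbance.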
TDP43 rescue: qHTS of TDP-43 Inhibitors | TDP-43 expressing yeast growth rescue, BacTiter-Glo, 24 h | Potency, µM (top dose mostly 46.1 µM), hits mostly activators | 410,000 tested, 1.8% active | AID 652104, 2013; further: nearly all actives have a fitted effect of over 50% in size
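Cell-based yeast growth screen: TDP-43 expression induced in galactose, inoculum OD600=0.02 after raffinose pregrowth to mid-log. Read-out BacTiter-Glo luminescence at 24 hr, 30 deg C; inhibition of toxicity seen as signal increase.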
uPA surface inh: qHTS for Inhibitors of Cell Surface uPA Generation; cell surface uPA generation assay, qHTS; Potency, µM (top dose mostly 38.3 µM), most hits filed as inhibitors; 330,000 tested, 0.31% active; AID 540303, 2011; active means well fitted inhibition curve with a large enough effect; inconclusive means small, poorly fitted or top-dose-only effect; inactive means no such curve, though single readings can be large or run the other way; tested in mouse RAW 264.7 cells; further: nearly all actives have a fitted effect of over 55% in size
Chronic BCR inh: qHTS Assay to Find Inhibitors of Chronic Active B-Cell Receptor Signaling | ABC-DLBCL IkBa-CBG/CBR reporter, luminescence ratio, 4 h | Potency, µM (series often up to 46.1 µM), most hits filed as inhibitors | 340,000 tested, 0.05% active | AID 493014, 2011; active means well fitted inhibition curve with a large enough effect in the signal ratio, with a control signal flat, not every such curve was filed as active; inconclusive means small, poorly fitted or top-dose-only effect, or effect the other way, or a change in a side signal; the % refers to the signal ratio
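Cell line TMD8 (human ABC DLBCL), stably expressing tet-inducible CBG68-IkBa fusion and CBR; IMDM/0.5% FBS; cpd up to 46 uM; dox induction, 4 h, 37C/5% CO2; dual luminescence; green/red ratio; MG132 control.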
Each line names hits and unclear results; the compound was inactive in the other large screens; ! = repeats disagree. Unless noted, the call rests on the fitted dose curve; in most records, active means well fitted curve in the direction sought with a large enough effect; inconclusive means small, poorly fitted or top-dose-only effect, or another doubt; inactive means no such curve, though single readings can be large; an effect the other way counts as inactive or inconclusive.

Cn1c(O)c(C(=O)c2ccccc2Cl)c(=O)n(C)c1=O	none (no result: FUS suppressor)
COCCCn1c(N)c(C(=O)Nc2sc3c(c2C(=O)OC)CCCC3)c2nc3ccccc3nc21	aSyn yeast inh inconclusive
COC(=O)C1=C(c2ccc(OCc3ccccc3)cc2)C[C@@H]2CC[C@H]1N2C(=O)NCc1ccc(OC)c(OC)c1	FUS suppressor inconclusive, uPA surface inh inconclusive, Chronic BCR inh inconclusive
N#CC1c2ccccc2-n2nncc2CN1Cc1cc(Cl)cc(Cl)c1 (stereo unspecified)	uPA surface inh 4.47µM (no result: Chronic BCR inh)
Cc1oc(-c2ccccc2Cl)nc1CN1C(=O)CN=C(c2ccccc2)c2ccccc21	TDP43 rescue 35µM, uPA surface inh inconclusive, Chronic BCR inh inconclusive
COc1ccc2[nH]c3c(c2c1)CCN1C(=O)C(CC(=O)NCc2ccco2)C[C@H](C(=O)N(C(C)C)C(C)C)[C@@]31C (stereo partly specified)	uPA surface inh inconclusive
CCOC(C(=O)OCCCN(CC)CC)(c1ccccc1)c1ccccc1	none
O=C(Nc1ccc2c(c1)OCCO2)c1cccn(Cc2ccccc2)c1=O	TDP43 rescue 20µM, Chronic BCR inh inconclusive (no result: aSyn yeast inh, uPA surface inh)
CC(=O)[C@H]1CC[C@H]2[C@@H]3CC[C@H]4C[C@](C)(O)CC[C@]4(C)[C@H]3CC[C@]12C	none (no result: Abeta rescue, FUS suppressor, TDP43 rescue, uPA surface inh, Chronic BCR inh)
CC(C)Oc1cccc(NC(=O)c2cccn(Cc3ccc4c(c3)OC(F)(F)O4)c2=O)c1	none
CCCCSc1nc2c(cnn2-c2ccccc2)c(=O)n1N	TDP43 rescue 16µM, Chronic BCR inh inconclusive
NC(=NCCCCCCN=C(N)/N=C(\N)Nc1ccc(Cl)cc1)/N=C(\N)Nc1ccc(Cl)cc1	TDP43 rescue 25.1µM!, uPA surface inh inconclusive, Chronic BCR inh inconclusive
Cc1c2ccncc2c(C)c2c1[nH]c1ccccc12	uPA surface inh 0.891µM, Chronic BCR inh inconclusive
NC(=O)[C@@H]1CC2(CC(c3cccc(NC(=O)CC(c4ccccc4)c4ccccc4)c3)=NO2)CN1C(=O)c1ccc(Cl)cc1 (stereo partly specified)	FUS suppressor 28.2µM, uPA surface inh inconclusive, Chronic BCR inh inconclusive
CC(C)(C)C1CCc2sc(C(=O)NNC(=O)CCl)cc2C1 (stereo unspecified)	TDP43 rescue 12.6µM, uPA surface inh inconclusive, Chronic BCR inh inconclusive
C#CCOCCOCCOCCNc1nc(N2CCN(C(=O)CCCCCCCCCCNC(=O)[C@H]([C@@H](C)CC)n3cc(CCCCN=C(N)N)nn3)CC2)nc(N2CCN(C(=O)CCCCCCCCCCNC(=O)[C@H](CO)n3cc(CCCCCN)nn3)CC2)n1	FUS suppressor inconclusive, TDP43 rescue inconclusive, uPA surface inh inconclusive, Chronic BCR inh inconclusive
O=C(c1ccc2c(c1)N(Cc1ccc(F)cc1)C(=O)c1ccccc1S2)N1CCC2(CC1)OCCO2	none (no result: aSyn yeast inh, uPA surface inh)
COc1ccc(CN2Cc3cnnn3-c3ccccc3C2C#N)cc1 (stereo unspecified)	uPA surface inh 5.62µM (no result: Chronic BCR inh)
CC(C)(C)C(=O)c1cn(Cc2ccccc2)c2ccccc12	TDP43 rescue 13µM
COc1cccc(NP(=O)(Oc2ccccc2)Oc2ccccc2)c1	aSyn yeast inh inconclusive, Chronic BCR inh inconclusive (no result: FUS suppressor)
O=C(NCc1ccccc1)Oc1cccc(Cl)c1	Chronic BCR inh inconclusive
COc1ccc(C(=O)C(CN2CCCC2)c2ccccc2)cc1 (stereo unspecified)	TDP43 rescue inconclusive, Chronic BCR inh inconclusive
COc1ccc(OC)c(N=Cc2c(O)n(Cc3ccccc3)c(=S)[nH]c2=O)c1	Chronic BCR inh inconclusive
O=P(Nc1cccc(Cl)c1)(Oc1ccccc1)Oc1ccccc1	aSyn yeast inh 22µM, Abeta rescue inconclusive, Chronic BCR inh inconclusive
COc1ccc(-c2c[n+](CC(=O)OC3CC(C)CCC3C(C)C)c3n2CCC3)cc1 (stereo unspecified)	uPA surface inh 6.3µM, Chronic BCR inh inconclusive
CN(C)C(=O)CCc1ccc2c3c([nH]c2c1)[C@]1(CCC2CCCC2)[C@@H](C(=O)N2CCOCC2)C[C@H](CC(=O)NCCC2=CCCCC2)C(=O)N1CC3	FUS suppressor 15.8µM, uPA surface inh inconclusive
N#C[C@H](O[C@@H]1O[C@H](CO[C@@H]2O[C@H](CO)[C@@H](O)[C@H](O)[C@H]2O)[C@@H](O)[C@H](O)[C@H]1O)c1ccccc1	none
Nc1c(Br)cc([N+](=O)[O-])cc1[N+](=O)[O-]	TDP43 rescue 12.6µM
c1cc2c(cc1[C@H]1OCC3C1CO[C@@H]3c1ccc3c(c1)OCO3)OCO2 (stereo partly specified)	FUS suppressor inconclusive, TDP43 rescue 11µM, Chronic BCR inh inconclusive
Cn1cc(C(=O)CCl)c2ccccc21	TDP43 rescue 16µM, uPA surface inh inconclusive, Chronic BCR inh inconclusive
Cc1cccc(OP(N)(N)=O)c1C	none
S=C(NCCc1ccccc1)N1Cc2cc(N3CCCCC3)ccc2-n2nncc2C1	FUS suppressor inconclusive, TDP43 rescue 35.5µM (no result: uPA surface inh, Chronic BCR inh)
CCC(=O)c1cn(Cc2ccccc2)c2ccccc12	TDP43 rescue 8.9µM (no result: uPA surface inh)
CCOc1ccc(CN2C(=O)c3ccccc3Sc3ccc(C(=O)N4CCC5(CC4)OCCO5)cc32)cc1	FUS suppressor inconclusive, TDP43 rescue 13µM (no result: aSyn yeast inh, uPA surface inh, Chronic BCR inh)
Cc1ccc(-c2nc3ccc([N+](=O)[O-])cc3[nH]2)cc1	TDP43 rescue 18µM, uPA surface inh inconclusive, Chronic BCR inh inconclusive
O=[N+]([O-])c1cc(F)c(N2CCCC2)cc1Br	none
Cc1ccccc1C(=O)Nc1ccc2nc(SCC(=O)N(C)c3ccccc3)sc2c1	FUS suppressor inconclusive, TDP43 rescue 35µM (no result: aSyn yeast inh, uPA surface inh, Chronic BCR inh)
C[C@]12CC[C@H]3[C@@H](CCC4=CC(=O)CC[C@@]43C)[C@@H]1CC[C@@H]2C(=O)CO	TDP43 rescue inconclusive, uPA surface inh 3.98µM, Chronic BCR inh inconclusive
COC(=O)C1=C(c2ccc(F)cc2F)C[C@@H]2CC[C@H]1N2C(=O)N1CCC(O)(c2ccc(Cl)cc2)CC1	aSyn yeast inh inconclusive, Abeta rescue inconclusive, FUS suppressor inconclusive, TDP43 rescue 20µM, uPA surface inh inconclusive
CC1CCC(C(C)C)C(OC(=O)COC(=O)c2ccccc2N)C1 (stereo unspecified)	Chronic BCR inh inconclusive (no result: FUS suppressor)
CC1=NN(c2ccccc2)C(=O)C1/C=C1/C(=O)NC(=O)N(c2cccc(C)c2)C1=O (stereo unspecified)	none (no result: aSyn yeast inh, Abeta rescue, FUS suppressor, TDP43 rescue, uPA surface inh)

Screens: PubChem BioAssay, National Center for Advancing Translational Sciences (NCATS)
